Screening data: PubChem, National Center for Advancing Translational Sciences (NCATS)
In the library only some 2.6% were active in any assay of this set; here they are far more common.
Cruzain Triton: blocks cruzain activity in presence of Triton detergent; P25779; purified cruzain, Z-FR-AMC fluorescence, 0.01% Triton; Potency, µM, inactives show max response, negative = inhibition, actives largely listed as inhibitors; 0.43% of 200,000 active;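 note: plate controls were neutral wells for no effect and buffer without enzyme for full effect; nearly all actives have a fitted effect of over 40% in size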
Target sequence (P25779 123-467 limits assumed): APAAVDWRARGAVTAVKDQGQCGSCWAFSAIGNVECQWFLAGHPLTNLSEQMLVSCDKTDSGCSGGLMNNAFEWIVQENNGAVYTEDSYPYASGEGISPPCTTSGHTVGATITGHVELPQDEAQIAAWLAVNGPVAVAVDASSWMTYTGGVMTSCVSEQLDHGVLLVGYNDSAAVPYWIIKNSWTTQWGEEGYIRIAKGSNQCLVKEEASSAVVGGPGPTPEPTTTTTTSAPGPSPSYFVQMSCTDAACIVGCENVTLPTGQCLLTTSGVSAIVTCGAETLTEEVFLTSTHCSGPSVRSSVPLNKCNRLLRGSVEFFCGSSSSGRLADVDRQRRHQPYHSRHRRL
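Cruzain (1.5 nM) preincubated 15 min at RT with compound in 100 mM sodium acetate pH 5.5, 5 mM DTT, 0.01% Triton X-100. Reaction started with 2 uM Z-FR-AMC; AMC fluorescence (ex 360/em 450 nm) change over 60 s gave rate.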
Cruzain inh noDet: cruzain (T. cruzi) inhibition without detergent | Potency, µM, for inactives: max response, negative = inhibition, usual class: inhibitors | AID 1476 | 2.3% of 200,000 active | purified cruzain, Z-FR-AMC fluorescence, no detergent | P25779;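 note: plate controls were enzyme without inhibitor for no effect and buffer without enzyme for full effect; nearly all actives have a fitted effect of over 40% in size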
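Detergent-free condition (0.00005% Triton X-100) in acetate buffer pH 5.5 with DTT. 1.5 nM enzyme and compound were pre-mixed 15 min, then 2 uM Z-FR-AMC substrate added; reaction progress from fluorescence change between first and third reads (60 s).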
Active calls of the source: *; ? = inconclusive. Calls come from the whole dose curve; as a rule, active = well fitted curve in the direction sought with a large enough effect; inconclusive = small, poorly fitted or top-dose-only effect, or another doubt; inactive = no such curve, though single readings can be large; an effect the other way counts as inactive or inconclusive. Potency is the fitted concentration of half-maximal effect.

SMILES | Cruzain Triton | Cruzain inh noDet
N#Cc1cccc(CS(=O)(=O)c2nc3ccccc3s2)c1 | 0% | -6%
O=S(=O)(c1ccccc1)N1CCC2(CCCN(c3ccccc3)C2)CC1 | 0% | 2%
OC[C@@H]1[C@@H](c2ccc(Cl)cc2)C(c2ccccc2)=NN1c1ccccc1 | 0% | -18%
Cn1c(O)c(C2=c3ccccc3=NC2=O)sc1=Nc1ccc(Cl)cc1 | -10% | 25µM*
COc1ccc(Cn2c(C(=O)O)c(CNCc3ccccc3F)c3ccc(OC)cc32)cc1 | -4% | -3%
CCOc1ccc(N2C(=O)C3C(C2=O)C3(c2ccccc2)c2ccccc2)cc1 (stereo unspecified) | -5% | -10%
Cc1cc(C(=O)CSc2nnc(N)s2)c(C)n1CCc1ccc(Cl)cc1 | -1% | ?
O=C(CCCn1c(=O)c2sccc2n(Cc2c(F)cccc2Cl)c1=O)NCc1ccccc1 | 3% | -20%
CCOC(=O)N1CCN(C(=O)CS(=O)(=O)c2cn(Cc3ccccc3C)c3ccccc23)CC1 | 1% | -4%
Cc1c(/C=C(\C#N)C(=O)Nc2cccc(Cl)c2)c2ccccc2n1Cc1ccccc1 | -4% | 4µM*
Cc1ccc(Cn2cc(S(=O)(=O)c3ccc(C(C)C)cc3)c(=O)c3cc4c(cc32)OCO4)cc1 | -6% | 32µM*
COc1ccc(OCC(O)CN2CCC(CN3C(=O)c4cccc5cccc(c45)C3=O)CC2)cc1 (stereo unspecified) | -1% | 8%
Cc1cccc(Nc2nnc(SCC(=O)Nc3cccnc3Cl)s2)c1 | 25µM* | 16µM*
Oc1ccccc1C1=Nc2nc3ccccc3n2C(c2ccccc2)C1 (stereo unspecified) | -5% | 25µM*
COc1ccc(NC(=O)c2ccc3c(c2)N(Cc2cccc(Cl)c2)C(=O)c2ccccc2S3(=O)=O)cc1Cl | 0% | 3.2µM*
O=C(COC(=O)/C=C/c1nc2ccccc2s1)Nc1cccc2ccccc12 | -5% | 6.3µM*
COc1cc(/C=C2/C(=N)N3C=CSC3=NC2=O)ccc1OCCCOc1ccccc1C | -5% | -5%
COc1cc(NC(=O)CCCc2nnc3n(CC(C)C)c(=O)c4sccc4n23)cc(OC)c1 | -1% | -14%
COc1ccccc1CC(=O)Nc1ccc(-c2noc(COc3ccc(Cl)c(C)c3)n2)cc1 | 4% | 25µM*
c1ccc(-c2ccc(CN3C[C@@H]4C(c5ccccc5)C5(c6ccccc6)CC4(C5)[C@H]3c3ccccc3)cc2)cc1 (stereo partly specified) | 4% | 1%
O=C(C1=NN(c2ccccc2)C2C(=O)N(c3ccccc3)C(=O)C12)c1ccccc1 (stereo unspecified) | -4% | -23%
O=C(Cn1c(=O)n2nc(-c3cccc(F)c3)nc2c2ccccc21)N1CCN(c2ccccc2F)CC1 | 2% | 24%
COc1ccccc1N1CCN(S(=O)(=O)c2c(C)sc3ncn(CC(=O)N(C)c4ccc(Cl)cc4)c(=O)c23)CC1 | -3% | ?
Cc1c(C)n(Cc2ccc(F)cc2)c2ccc(C(=O)N3CCN(c4ccc(Cl)cc4)CC3)cc12 | 2% | 7.9µM*
O=S(=O)(c1ccc2c(c1)nc1n2CCC1)N1CCOCC1 | -2% | -8%
SMILES | Cruzain Triton | Cruzain inh noDet
CC(=O)c1cccc(NC(=O)C2CCN(S(=O)(=O)c3ccc(F)cc3)CC2)c1 | 2% | -11%
Cc1cccc(NC(=O)CSc2nnc(NC(=O)CN3CCCCC3)s2)c1 | -4% | -14%
O=C(CSc1oc(-c2ccco2)nc1S(=O)(=O)c1ccc(Br)cc1)c1ccc(Cl)cc1 | -5% | 20µM*
CC(C)(C)c1ccc(CN(Cc2ccco2)c2cnc(S(C)(=O)=O)nc2C(=O)Nc2ccc(F)cc2)cc1 | -4% | 7.9µM*
Cc1ccc(-c2cc(C(=O)N3CCCc4ccccc43)c3ccccc3n2)cc1 | -2% | 32µM*
COc1ccc2nc(N3C(=O)/C(=C/c4ccccc4)NC3=S)sc2c1 | -1% | 13µM*
COc1ccccc1N1CCN(c2cc(=O)n(-c3ccc(Br)cc3)c(=O)[nH]2)CC1 | 2% | ?
CCOc1ccc(NC(=S)/C(=C(\[O-])c2ccc(C)c([N+](=O)[O-])c2)[n+]2ccccc2)cc1 | -6% | 25µM*
COc1ccc(C(=O)c2sc(Nc3cccc(OC)c3)c(C(=O)Nc3cccc(C)c3C)c2N)cc1 | 0% | 6.3µM*
Cc1nc(NC(=O)CSc2nnc(-c3ccccc3)c(-c3ccccc3)n2)c(Cl)cc1Cl | -13% | ?
CCCc1nccn1S(=O)(=O)c1cc(Br)ccc1OC | -3% | -5%
O=C(NC1CCCCC1)c1ccc2c(c1)N(Cc1cccc(F)c1)C(=O)c1ccccc1S2 | -3% | -27%
CC1CN(C(=O)CCC(=O)NCc2ccc(F)cc2)c2cc(Cl)ccc2O1 (stereo unspecified) | -3% | 17%
Cc1ccc(C)c(N2CCN(S(=O)(=O)c3cc(C(=O)Nc4ccc(Oc5ccccc5)cc4)ccc3F)CC2)c1 | 2% | ?
Nc1c(C(=O)c2ccccc2)sc2c1c(=O)[nH]c(=O)n2-c1ccccc1 | -8% | 11%
COc1ccc(N2CCN(c3csc4ccc(Cl)cc4c3=O)CC2)cc1 | -6% | -1%
O=P1(O)Oc2c(c(-c3ccccc3)cc3ccccc23)-c2c(-c3ccccc3)cc3ccccc3c2O1 | -27% | ?
CCN1C(=O)c2ccccc2S(=O)(=O)c2ccc(C(=O)NCc3ccccc3Cl)cc21 | -1% | -15%
COC(=O)[C@H](Cc1ccccc1)NC(=O)O[C@@H]1C(=O)c2cc(OC)ccc2O[C@H]1c1cccc(OC)c1 | -1% | 1%
COc1ccc(C)cc1NC(=O)CN1CCN(S(=O)(=O)c2ccc(Cl)cc2)CC1 | -2% | 25%
Nc1c(C(=O)c2ccc(F)cc2)sc(Nc2ccccc2F)c1S(=O)(=O)c1ccc(Br)cc1 | -1% | -27%
O=C(NNC(=O)c1cc(-c2ccccc2)nc2ccccc12)Nc1cccc(Cl)c1 | 0% | 20µM*
CCOC(=O)c1c(NC(=O)CC2SC(N)=NC2=O)sc2c1CCC(C)C2 (stereo unspecified) | -12% | ?
CC(=O)Nc1ccc(-c2cc(-c3ccc(NC(C)=O)cc3)nc(-c3ccccc3)n2)cc1 | -5% | 16µM*
CCOc1ccccc1NC(=O)C1CCN(S(=O)(=O)c2ccc3c(c2)CCCN3C(C)=O)CC1 | 0% | ?
SMILES | Cruzain Triton | Cruzain inh noDet
COc1cc(Cl)c(C)cc1NC(=O)CCCN1C(=O)C(c2ccccc2)Oc2cccnc21 (stereo unspecified) | -4% | -2%
COc1cccc(Cn2c(=O)n(-c3cccc(Cl)c3C)c(=O)c3c4c(sc32)CN(C(C)=O)CC4)c1 | -4% | ?
COc1ccc(Nc2nc(Cl)nc(NCCO)n2)cc1 | 1% | 12%
Cc1ccc(-c2csc(NC(=S)NC(=O)c3cccs3)n2)cc1 | -3% | 16µM*
CCc1cc2c(cc3c(=O)n(CC(=O)N4CCCCC4)nc(CC)n32)s1 | -2% | -7%
O=C(N1CCOCC1)C12CCC3CC(CC(C3)C1)C2 | 4% | -2%
O=C(/C=C/c1ccco1)NC(=S)Nc1ccc(O)c(-c2nc3ccccc3s2)c1 | 0% | 7.9µM*
COC(=O)c1ccccc1NC(=O)c1ncoc1-c1ccco1 | 1% | -3%
O=C(Cc1ccc(-c2ccccc2)cc1)NCCS(=O)(=O)N1CCN(c2ccccc2F)CC1 | 1% | 13µM*
N#C/C(=C\c1cn(CCOc2ccccc2)c2ccccc12)C(=O)NCc1ccco1 | 14% | 1%
COc1cccc(/C=C/c2nc(C#N)c(N3CCC(C(N)=O)CC3)o2)c1 | 28µM* | ?
CCc1ccc(NCc2cc3ccc(OC)cc3n(CC(=O)Nc3c(C)cc(C)cc3C)c2=O)cc1 | -2% | 3%
Cc1ccc(S(=O)(=O)NCC(=O)OCN2C(=O)c3ccccc3C2=O)cc1 | 22µM* | 25µM*
COc1ccccc1NS(=O)(=O)c1cccc(C(=O)N/N=C/c2ccc(N3CCOCC3)cc2)c1 | -7% | ?
